{"source": "PubChem BioAssay AID488893", "about": "(Broad Institute, 2010)", "note": "Potency and affinity values are given separately. Values without a mark were called inactive.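 The calls were made as follows: active = falling signal whose fitted half-maximal dose is at most ten times the top valid tested dose; inconclusive = flat curve with 30 to 70% inhibition, or poor fit; inactive = the rest, including changes in the wrong direction.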"}
{"test": "Candida albicans growth inhibition, compound alone, dose response, counter-screen for antifungal drug resistance project, CaCi-2 strain, Alamar Blue, dry powder, set 2 (AID 488893)", "conditions": "C. albicans CaCi-2 (fluconazole-resistant clinical isolate) growth, Alamar Blue fluorescence, 48 h; series mostly up to 26 µM; activity change, negative = inhibition: at the top concentration", "units": {"activity change, negative = inhibition": "%"}}
{"smiles": "O=C(c1ccccc1Cl)N1CCN(c2ccnc3cc(Cl)ccc23)CC1", "activity change, negative = inhibition": 12.5}
{"smiles": "O=C(C1CCCCC1)N1CCN(c2ccnc3cc(Cl)ccc23)CC1", "activity change, negative = inhibition": -8.06}
{"smiles": "O=C(C1CCCC1)N1CCN(c2ccnc3cc(Cl)ccc23)CC1", "activity change, negative = inhibition": 3.43}
{"smiles": "CC1CN(c2ccnc3cc(Cl)ccc23)CCN1C(=O)c1ccc(Cl)cc1", "note": "(centres undefined)", "activity change, negative = inhibition": -12.6}
{"smiles": "O=C(Nc1ccc(Cl)cc1)N1CCN(c2ccnc3cc(Cl)ccc23)CC1", "activity change, negative = inhibition": -20.1}
{"smiles": "O=C(c1ccc(Cl)nc1)N1CCN(c2ccnc3cc(Cl)ccc23)CC1", "activity change, negative = inhibition": -11.7}
{"smiles": "O=C(c1ccc(Cl)cn1)N1CCN(c2ccnc3cc(Cl)ccc23)CC1", "activity change, negative = inhibition": -4.37}
{"smiles": "O=C(c1ccc(Cl)cc1)N1CCN(c2ccnc3ccccc23)CC1", "activity change, negative = inhibition": -9.45}
{"smiles": "O=C(c1ccc(Cl)cc1)N1CCN(c2ccnc3ccc(Cl)cc23)CC1", "activity change, negative = inhibition": -11.8}
{"smiles": "CC(C)CC(=O)N1CCN(c2ccnc3cc(Cl)ccc23)CC1", "activity change, negative = inhibition": 11}
{"smiles": "O=C(c1ccc(Cl)cc1)N1CCNCC1", "activity change, negative = inhibition": 25.8}
{"smiles": "O=C(c1cccc(Cl)c1)N1CCN(c2ccnc3cc(Cl)ccc23)CC1", "activity change, negative = inhibition": -12.1}
{"smiles": "COc1ccc2c(N3CCN(C(=O)c4ccc(Cl)cc4)CC3)ccnc2c1", "activity change, negative = inhibition": -0.767}
{"smiles": "O=C(c1ccc(Cl)cc1)C1CCN(c2ccnc3cc(Cl)ccc23)CC1", "activity change, negative = inhibition": -5.65}
{"smiles": "COc1ccnc(N2CCN(C(=O)c3ccc(Cl)cc3)CC2)c1", "activity change, negative = inhibition": -5.09}
{"smiles": "O=C(c1ccc(Cl)cc1)N1CCN(c2ccncc2)CC1", "activity change, negative = inhibition": 29.5}
{"smiles": "CC(C)C(=O)N1CCN(c2ccnc3cc(Cl)ccc23)CC1", "activity change, negative = inhibition": 32.7}
{"smiles": "O=C(O)Cn1nc(-c2ccccc2)c2ccccc21", "activity change, negative = inhibition": 8.12}
{"smiles": "O=C(c1ccc(Cl)cc1)N1CCN(c2ccnc3cc(Cl)ccc23)CC1", "activity change, negative = inhibition": -17.5}
